The nature of test [1]: qHTS assay to identify small molecule antagonists of the retinoid acid receptor (RAR) signaling pathway - cell viability counter screen (AID 1159551). Further: nearly all actives have a fitted effect of over 35% in size. Further: potency means the concentration at half of the fitted maximal effect. The procedure, abridged:
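C3RL4 cells were seeded overnight at 37 C, then treated with compounds plus 1 uM (final) retinol for 6 h at 37 C. Viability was read as ATP by CellTiter-Glo luminescence after 30 min at room temperature.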
On the technique in general: In qHTS, concentration-response curves come from the screen itself.

Test [2] can be described thus: qHTS assay to identify small molecule antagonists of the retinoic acid receptor (RAR) signaling pathway (AID 1159552; further: nearly all actives have a fitted effect of over 50% in size; further: potency means the concentration at half of the fitted maximal effect). A digest of the protocol: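 Cells of the C3RL4 line were seeded, incubated overnight, then dosed with compounds in DMSO followed immediately by retinol (1 uM final). Six hours later luciferase detection reagent went in; signal was measured after 30 min at RT.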

A short description of test [3]: qHTS assay to identify small molecule agonists of the retinoic acid receptor (RAR) signaling pathway (AID 1159553). A digest of the protocol:
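C3RL4 cells carrying a RARE luciferase reporter were plated overnight at 37 C, then exposed to compounds in DMSO for 6 hr at 37 C and 5% CO2. Luminescence was read 30 min after luciferase reagent addition at room temperature.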

In test [4] the target is Luciferin 4-monooxygenase (Photinus pyralis) (UniProt P08659). Nature of the test: qHTS assay to identify small molecule inhibitors of firefly luciferase (AID 1224835). Further: series mostly up to about 120 µM; nearly all actives have a fitted effect of over 25% in size. The procedure, abridged: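 Biochemical qHTS: compounds run as interplate titrations against purified firefly enzyme, with D-luciferin and ATP each at its KM concentration. Light output recorded by CCD imaging.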
Luciferin 4-monooxygenase (Photinus pyralis), sequence (P08659 whole entry, looked up): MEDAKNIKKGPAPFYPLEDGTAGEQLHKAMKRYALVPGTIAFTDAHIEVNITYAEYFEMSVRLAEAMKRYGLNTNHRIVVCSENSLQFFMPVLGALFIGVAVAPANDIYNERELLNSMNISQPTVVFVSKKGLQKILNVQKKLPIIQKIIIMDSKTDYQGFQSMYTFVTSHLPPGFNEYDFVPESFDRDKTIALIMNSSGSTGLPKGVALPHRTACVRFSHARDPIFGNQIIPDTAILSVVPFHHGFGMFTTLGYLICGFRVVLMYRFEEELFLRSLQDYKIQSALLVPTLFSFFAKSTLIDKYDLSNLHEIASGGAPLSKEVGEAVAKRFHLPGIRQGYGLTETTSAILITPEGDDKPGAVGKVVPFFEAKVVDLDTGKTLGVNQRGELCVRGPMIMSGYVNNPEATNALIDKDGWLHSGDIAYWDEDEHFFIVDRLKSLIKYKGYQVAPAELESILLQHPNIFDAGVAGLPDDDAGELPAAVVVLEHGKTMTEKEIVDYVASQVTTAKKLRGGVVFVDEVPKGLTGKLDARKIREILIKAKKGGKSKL

The nature of test [5]: qHTS assay to identify small molecule agonists of the constitutive androstane receptor (CAR) signaling pathway - cell viability counter screen (AID 1224836). Further: nearly all actives have a fitted effect of over 45% in size. Further: potency means the concentration at half of the fitted maximal effect. The procedure, abridged:
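HepG2-CYP2B6-hCAR, 2500 cells/well, 4 h pre-incubation; cpd 15 conc + PK11195 0.75 uM final; 23 h, 37 C/5% CO2; CellTiter-Fluor, fluorescence.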

Test [6] is described as follows: qHTS assay to identify small molecule antagonists of the constitutive androstane receptor (CAR) signaling pathway - cell viability counter screen (AID 1224837). Further: nearly all actives have a fitted effect of over 45% in size. Further: potency means the concentration at half of the fitted maximal effect. The procedure, abridged: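 HepG2 cells stably expressing hCAR and a CYP2B6-2.2kb reporter were plated and pre-incubated 4 hr at 37 C/5% CO2, then given compounds at 15 concentrations plus 50 nM CITCO (final). After 23 hr, viability was read by CellTiter-Fluor fluorescence.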

In test [7] the target is Nuclear receptor subfamily 1 group I member 3 (Homo sapiens) (UniProt Q14994). Nature of the test: qHTS assay to identify small molecule agonists of the constitutive androstane receptor (CAR) signaling pathway (AID 1224839). Further: series mostly up to about 92 µM; nearly all actives have a fitted effect of over 15% in size. A digest of the protocol:
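HepG2-CYP2B6-hCAR cells, 2500/well, 4 h pre-incubation; compounds 15 conc.; PK11195 0.75 uM final; 24 h, 37 C/5% CO2; ONE-Glo luciferase read.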

Test [8] can be described thus: qHTS assay to identify small molecule antagonists of the estrogen related receptor signaling pathway with the pleiotropic PPARgamma coactivator (PGC) from Tox21 10K library - cell viability counter screen (AID 1224840; active means well fitted cell-killing curve with a large enough effect in the repeat runs, not every such curve was filed as active; further: nearly all actives have a fitted effect of over 40% in size; further: potency means the concentration at half of the fitted maximal effect). A digest of the protocol:
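PGC/ERR cells were seeded at 2,000 cells/well and left 6 hours at 37 C/5% CO2 before pin-tool addition of compounds in DMSO. After 17.5 hours at 37 C, CellTiter-Fluor was added and fluorescence read 30 minutes later.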

The nature of test [9]: qHTS assay to identify small molecule agonists of the hypoxia (HIF-1) signaling pathway - cell viability counter screen (AID 1224844; calls by dose curve; further: nearly all actives have a fitted effect of over 50% in size; further: potency means the concentration at half of the fitted maximal effect). A digest of the protocol: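 HRE-bla ME-180 cells in medium with 0.5% dialyzed FBS were preincubated 5 hrs at 37C, exposed to compounds for 17 hrs, then viability was read as CellTiter-Glo luminescence after 30 min at room temperature, in the reporter wells.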

Test [10] addresses Nuclear receptor subfamily 1 group I member 3 (Homo sapiens) (UniProt Q14994). Nature of the test: qHTS assay to identify small molecule antagonists of the constitutive androstane receptor (CAR) signaling pathway (AID 1224838). Further: nearly all actives have a fitted effect of over 40% in size. Further: potency means the concentration at half of the fitted maximal effect. A digest of the protocol: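 HepG2 cells stably co-transfected with hCAR and a CYP2B6-2.2kb luciferase reporter were seeded 4 h before compound addition at 15 concentrations. Cells were stimulated with 50 nM CITCO (final) for 24 h at 37 C; luciferase luminescence was then read.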

Test [11] is described as follows: qHTS assay to identify small molecule antagonists of the estrogen related receptor signaling pathway with the pleiotropic PPARgamma coactivator (PGC) from Tox21 10K library (AID 1224841; call rule not given here; further: actives are mostly falling curves and most rising ones were filed inactive; nearly all actives have a fitted effect of over 50% in size; further: potency means the concentration at half of the fitted maximal effect). A digest of the protocol: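 PGC/ERR reporter cells were seeded at 2,000 cells/well and held 6 hours at 37 C/5% CO2 before pin-tool addition of compounds in DMSO. After 18 hours at 37 C, One-Glo was added and luminescence read after 30 minutes at room temperature.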

Test [12] is described as follows: qHTS assay to identify small molecule agonists of the estrogen related receptor signaling pathway with the pleiotropic PPARgamma coactivator (PGC) from Tox21 10K library (AID 1224842). Further: nearly all actives have a fitted effect of over 15% in size. Further: potency means the concentration at half of the fitted maximal effect. The procedure, abridged:
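PGC/ERR reporter cell line, 2,000 cells per well, incubated 6 h at 37 C before 23 nL compound in DMSO was added. After 18 h at 37 C, One-Glo luminescence read following 30 min at room temperature.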

Test [13] concerns the target Thyrotropin receptor (Homo sapiens) (UniProt P16473). Nature of the test: qHTS assay to identify small molecule agonists of the thyroid stimulating hormone receptor (TSHR) signaling pathway (AID 1224843; calls by dose curve; further: nearly all actives have a fitted effect of over 45% in size). The procedure, abridged:
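Steps: seed 800 TSHR-HEK293 cells per well; add test compound and hold 30 min at ambient temperature; dispense cAMP-d2 then anti-cAMP cryptate; incubate 1 h at ambient; measure fluorescence intensity.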

Test [14] in a line: qHTS assay to identify small molecule agonists of H2AX (AID 1224845; active means well fitted activation curve with a large enough effect in the signal ratio in the repeat runs, not every such curve was filed as active; the % refers to the signal ratio; further: potency means the concentration at half of the fitted maximal effect). The procedure, abridged: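 Wild-type CHO-K1 cells, plated overnight, exposed 3hr at 37C to 15 concentrations (0.76% DMSO final). Lysed, then HTRF anti-pH2AX (S139) cryptate and anti-H2AX-d2 antibodies, 24 hr room temperature; 665/620 nm emission read.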
Test [15] in a line: qHTS assay to identify small molecule antagonists of the estrogen related receptor (ERR) signaling pathway from Tox21 library - cell viability counter screen (AID 1224834). Further: nearly all actives have a fitted effect of over 30% in size. Further: potency means the concentration at half of the fitted maximal effect. The procedure, abridged: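 ERR reporter cells were plated 6 h before compound addition, then exposed to test compounds in DMSO for 17.5 h at 37 C. Viability was read as CellTiter-Fluor fluorescence after a 30-minute incubation at 37 C.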

The source of these data is PubChem BioAssay (Tox21).

SMILES strings stand for the structures. Several values for one entry are separate records, joined by “and”; a condition that tells them apart may be missing. Equal values may be shown once. Records with an inconclusive call do not appear. Values without a mark were called inactive. Activity calls are given as the source filed them. Unless noted, the call rests on the fitted dose curve; in most records, active means well fitted curve in the direction sought with a large enough effect in the repeat runs; inconclusive means weak or mixed curves; inactive means no such curve, though single readings can be large; an effect the other way counts as inactive or inconclusive.

Nuclear receptor subfamily 1 group I member 3 (Homo sapiens), sequence (Q14994 whole entry, looked up): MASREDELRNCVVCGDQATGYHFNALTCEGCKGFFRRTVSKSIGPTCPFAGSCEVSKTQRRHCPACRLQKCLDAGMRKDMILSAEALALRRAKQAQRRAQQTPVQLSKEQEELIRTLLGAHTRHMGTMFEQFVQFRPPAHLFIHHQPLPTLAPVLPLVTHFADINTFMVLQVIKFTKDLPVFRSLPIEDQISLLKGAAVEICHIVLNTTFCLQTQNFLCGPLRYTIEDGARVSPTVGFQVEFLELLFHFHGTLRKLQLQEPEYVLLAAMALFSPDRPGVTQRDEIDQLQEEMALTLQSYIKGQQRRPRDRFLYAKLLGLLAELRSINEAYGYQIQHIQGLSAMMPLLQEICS
Thyrotropin receptor (Homo sapiens), sequence (P16473 whole entry, looked up): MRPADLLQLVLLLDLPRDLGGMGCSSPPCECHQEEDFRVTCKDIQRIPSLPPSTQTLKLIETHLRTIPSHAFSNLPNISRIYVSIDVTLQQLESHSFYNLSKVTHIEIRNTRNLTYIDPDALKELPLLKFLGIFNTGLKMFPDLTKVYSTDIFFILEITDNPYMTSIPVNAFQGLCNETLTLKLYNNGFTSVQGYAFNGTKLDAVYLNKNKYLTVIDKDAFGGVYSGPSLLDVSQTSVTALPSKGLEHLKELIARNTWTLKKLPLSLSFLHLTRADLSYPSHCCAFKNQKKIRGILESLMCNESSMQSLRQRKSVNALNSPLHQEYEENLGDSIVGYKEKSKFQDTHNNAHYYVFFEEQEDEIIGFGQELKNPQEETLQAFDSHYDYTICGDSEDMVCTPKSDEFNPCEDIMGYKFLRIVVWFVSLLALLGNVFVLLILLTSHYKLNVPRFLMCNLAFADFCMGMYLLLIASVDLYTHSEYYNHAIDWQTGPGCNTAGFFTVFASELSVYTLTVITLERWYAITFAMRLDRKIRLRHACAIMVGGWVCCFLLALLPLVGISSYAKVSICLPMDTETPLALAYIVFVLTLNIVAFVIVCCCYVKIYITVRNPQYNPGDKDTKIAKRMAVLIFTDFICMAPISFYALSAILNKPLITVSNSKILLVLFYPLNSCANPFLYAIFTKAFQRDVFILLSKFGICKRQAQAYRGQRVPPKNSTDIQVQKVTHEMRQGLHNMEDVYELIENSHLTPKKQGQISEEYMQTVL

Consider `C[C@]12CC[C@H]3[C@@H](CCC4=CC(=O)CC[C@@]43C)[C@@H]1CC[C@@H]2O`, for which the Potency entry in test [1], in test [3], in [4], in test [5], in [6] and in [7] was “inactive” each time. Also, the Potency entry in test [8] and in test [9] was “inactive” throughout. Moreover, the Potency in test [2] was 48.2 µM (active).
`O=C(O)C1C2CCC(O2)C1C(=O)O` (configuration not stated): the Potency entry in [1], in test [2], in test [3], in test [4], in test [7] and in test [8] was “inactive” throughout. Besides, the Potency result in test [11], in test [13] and in test [9] was “inactive” in each case. Further, the Potency is 49.2 µM (active) and 44.5 µM (active) in [10]; 55.1 µM (active) and 19.9 µM (active) in [12]; 102 µM (active) in test [14].
`COc1ccc(/C(=C/C(=O)N2CCOCC2)c2ccc(Cl)cc2)cc1OC`: the Potency entry in test [1], in test [2], in test [3], in [4], in [5] and in test [6] was “inactive” in each case. Moreover, the Potency result in [10], in [7], in test [8], in test [11], in test [12] and in test [13] was “inactive” in each case. The Potency result in test [9] and in [14] was “inactive” in each case.
Turning to `O=C1c2ccccc2C(=O)C1C(=O)C(c1ccccc1)c1ccc(Cl)cc1` (configuration not stated), the Potency result in test [1], in test [2], in test [3], in [4], in test [6] and in [10] was “inactive” each time. The Potency entry in test [12] and in test [13] was “inactive” throughout. Moreover, the Potency was 6.11 µM (active) in test [11] and 9.77 µM (active) in test [9].
`CCCCCCCCCBr`: the Potency result in test [1], in [2], in test [3], in test [15], in test [5] and in [6] was “inactive” throughout. In addition, the Potency entry in test [10], in [7], in test [8], in [13], in test [9] and in test [14] was “inactive” throughout.
As for `ClC1=C(Cl)[C@]2(Cl)[C@@H]3[C@@H](Cl)[C@H](Cl)C[C@@H]3[C@@]1(Cl)C2(Cl)Cl`, the Potency result in test [1], in test [2], in test [15], in test [4], in test [5] and in test [6] was “inactive” each time. Also, the Potency entry in [10], in test [7], in test [8], in [11], in test [12] and in [9] was “inactive” each time. In addition, in test [14], the Potency entry is “inactive”.
On to `O=c1[nH]c2ccccc2n1CCCN1CCC(n2c(=O)[nH]c3cc(Cl)ccc32)CC1`, for which the Potency entry in test [1], in test [2], in test [3], in test [10], in test [7] and in test [13] was “inactive” in each case. Moreover, the Potency entry in test [9] was “inactive”. For the same compound, the Potency in test [15] is 29.8 µM (active).
On to `CC1(C)CN=C(NN=C(/C=C/c2ccc(C(F)(F)F)cc2)/C=C/c2ccc(C(F)(F)F)cc2)NC1`, for which the Potency in test [1] is 43.3 µM (active); in test [2], 9.69 µM (active); in [15] it was 21.7 µM (active); in test [5], 24.3 µM (active); in test [6], 21.7 µM (active); in [10] it was 19.3 µM (active). Besides, the figures for the Potency in [8], in [11] and in test [9] were 17.2 µM (active), 27.3 µM (active) and 21.9 µM (active), respectively. In addition, the Potency entry in [4], in [7], in [12], in test [13] and in test [14] was “inactive” each time.
